In all, about 69,000 compounds went through this assay and about 8,600 (12%) showed an effect of 50% or more. This is one part of a sample in which strong results are shown more often than they occur.
Test system: Plasmodium berghei
Test: Screen against P. berghei liver stage (PbLuc), transformed with Luciferase, at 10uM
Format: functional, HepG2
Details: tested at 10 uM

SMILES	INHIBITION
Fc1cccc(CN2CCC(c3n[nH]c4ncccc34)CC2)c1F	42.6%
COc1cccc(-c2noc(-c3ccc(NCCCN)nc3)n2)c1OC	46.7%
CCNC(=O)[C@@H]1C[C@@H](N)CN1Cc1ccc2cccc(Cl)c2n1	11.9%
CN(Cc1ccccc1)C(=O)Cn1nc(N2CCSCC2)ccc1=O	-22.9%
N#Cc1nc(COc2ccc3c(c2)OCO3)oc1NC1CC1	47.1%
CCn1ccnc1CNc1nccc(-c2c(C)nn(C)c2C)n1	-47.8%
CCOCC1c2c(ncn2C(C)C)CCN1C(=O)CC (configuration not stated)	29.8%
O=C(COCC1CC1)N1CCCC1c1nc(-c2ccccc2F)c[nH]1 (configuration not stated)	46.4%
CO[C@@H]1c2ccccc2C2(CCN(C(=O)CNS(C)(=O)=O)CC2)[C@H]1O	-6.61%
O=C(O)C1(n2cccn2)CCN(Cc2nc(-c3ccccc3)no2)CC1	35.9%
CCc1ccc(O)c(C(=O)NC2CCN(Cc3ccncc3)CC2)c1	48.9%
Cc1ccc(-c2noc(CN3CC(n4cc(C)cn4)C3)n2)cc1	90.9%
Cn1ccc2ccc(C(=O)N3CC[C@@]4(O)CCCC[C@H]4C3)cc21	18.3%
CC(NC(=O)NCc1cccc(F)c1)(C(=O)O)c1ccco1 (configuration not stated)	4.52%
CN(C)C(=O)CN1CCC2(CCN(CC3CC3)CC2)C1=O	28.4%
CCOCC(=O)N1CCC(C2CCN(Cc3ccc(Cl)cc3)C2)CC1 (configuration not stated)	26.9%
CN(C)[C@@H]1CO[C@H](CNC(=O)c2ccccc2)[C@H]1O	53%
CCCC(NC(=O)NCc1cccc(N(C)C)n1)c1ccccn1 (configuration not stated)	58.5%
Cc1ccn(CCC(=O)NCc2ccco2)n1	26%

SMILES	INHIBITION
Cc1c(CN2CCCC(C(=O)Nc3ccccc3)C2)cc(C#N)n1C (configuration not stated)	74%
Cc1noc(C)c1CN1CCc2ncc(CN3CCCC3)n2CC1	40.8%
CC(C)Nc1nc2c(c(NC3CC3)n1)CN(C(=O)c1ccnnc1)CC2	65.9%
Cc1ccc(CN(CC(=O)NCC2CCOC2)c2ccc(F)cc2)o1 (configuration not stated)	7.39%
CCN1CC(O)CN(C(=O)c2ccc(SC)cc2)CC1=O (configuration not stated)	47.2%
CC(C)Oc1ncccc1CNC(=O)c1cc(C2CC2)on1	11.9%
c1cnc(N2CCOCC3(CCCN(Cc4cccs4)C3)C2)nc1 (configuration not stated)	67.2%
Fc1cnc(NCC2Cn3nnc(-c4ccccc4)c3CO2)nc1 (configuration not stated)	50.9%
CCCc1nc(C)c(C(=O)Nc2cccc(C)n2)s1	1.45%
O=C(O)c1cc2c(nc1N1CCOCC1)CCN(C1CCOC1)CC2 (configuration not stated)	-12.1%
CC(C)N(CC(=O)Nc1cccc(C#N)c1)C1CC1	54.8%
COc1ccc(CNC(=O)N(C)CC(C)(C)O)cc1OC	46.6%
Cc1csc(CNc2cnc3c(c2)c(C)nn3C)n1	16%
Cc1ccc(CN2C[C@@H]3CCCO[C@@H]3[C@H](NC(=O)CC3CC3)C2)s1	49.3%
Cc1ccc(CN2CC[C@@H]3OCCN(S(C)(=O)=O)[C@H]3CC2)s1	34.5%
CCCc1cc(C(=O)N2C[C@H]3CCC[C@@]3(CO)C2)[nH]n1	21.9%
Cc1ccc(C(=O)N(C)Cc2cc(Br)cs2)c(=O)[nH]1	15%
CCc1c(C(=O)N2CCN(CC(N)=O)CC2)cnn1C(C)(C)C	53.8%

— ChEMBL document CHEMBL4513216, “Probing the Open Global Health Chemical Diversity Library for Multistage-Active Starting Points for Next-Generation Antimalarials” (ACS Infect Dis, 2020)
